Reference: PubChem BioAssay (NCATS)
Records with an inconclusive call do not appear. Calls of active or inactive are those of the source. Calls follow the shape of the dose curve; as a rule, active = well fitted inhibition curve with a large enough effect; inconclusive = small, poorly fitted or top-dose-only effect; inactive = flat fitted curve, though single readings scatter. Where a SMILES comes first, the peptide text is derived from it. [ ]: non-standard residue; d: D form. ξ: configuration not given here. ξLac(3-iPr) = CC(C)CC(O)C(=O)O; NMeV = CN[CH](C(=O)O)C(C)C; βAla = NCCC(=O)O

Assay: P-glycoprotein substrates identified in KB-8-5-11 adenocarcinoma cell line, qHTS therapeutic library screen (AID 1346987); also: nearly all actives have a fitted effect of over 65% in size
Details: KB-8-5-11 (P-gp overexpressing) viability, CellTiter-Glo, 72 h; series mostly up to 44.5 µM; activity change, negative = cytotoxicity: at the top concentration
Summary of the method: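 Human cervical adenocarcinoma KB-8-5-11 cells, selected in colchicine to over-express P-gp and assayed without it, were exposed for 72 h to titrated compounds. An ATP-based luminescent viability signal gave AC50.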
% is scaled to controls: 0 for no effect and ±100 for the full control effect; potency is read from the fitted curve at half-maximal effect.

Row | SMILES | activity change, negative = cytotoxicity | Potency | outcome
1 | CC(=O)N[C@@H](C(=O)O[C@H]1CCC(C)(C)[C@@H]2CCC3=C(COC3=O)[C@@]12C)C(C)C | -3.92% (inactive) | – | –
2 | CC(C)Oc1ccc(C(=O)NC(CNC(=O)CN(C)C)Cc2ccc(-c3cn4cccc(C(C)O)c4n3)cc2)cc1Cl (centres undefined) | – | 6.51 µM (active) | –
3 | C=C1CCC2C(C)(C)C(O)CCC2(C)C1CCC(C)CCOC(C)=O (centres undefined) | -0.883% (inactive) | – | –
4 | CCCCc1nc2cc(/C=C/C(=O)NO)ccc2n1CCN(CC)CC | – | 3.26 µM (active) | –
5 | COc1ccc(C2=N[C@@H](c3ccc(Cl)cc3)[C@@H](c3ccc(Cl)cc3)N2C(=O)N2CCNC(=O)C2)c(OC(C)C)c1 | 4.25% (inactive) | – | –
6 | CC(C)CC(=O)OC1OC=C(CO[C@@H]2O[C@H](CO)[C@@H](O)[C@H](O)[C@H]2O)C2CC(O)C(O)(CO)C12 (some centres undefined) | 8.74% [at 17.3 µM] (inactive) | – | –
7 | NC1CCC(Nc2cc(-c3cccc(NCc4cccc(F)c4)n3)c(Cl)cn2)CC1 (centres undefined) | – | 1.16 µM (active) | –
8 | COc1ccc(C(=O)Nc2ncc(-c3ccc(C(=O)O)cc3)s2)cc1 | – | 2.91 µM (active) | –
9 | C=CC1(C)CC(OC(=O)/C(C)=C\COC(C)=O)C(C(=C)C(=O)O)C(O)C1C(=C)CO (centres undefined) | 2.76% [at 17.3 µM] (inactive) | – | –
10 | COc1cc2c(cc1O)CC[C@H]1[C@@H]2CC[C@]2(C)[C@H](O)CC[C@@H]12 | – | 1.3 µM (active) | –
11 | CC(C)CC1OC(=O)C2CCCN2C(=O)CCNC(=O)C(Cc2ccccc2)NC(=O)C(C(C)C)N(C)C(=O)C(C(C)C)N(C)C1=O (centres undefined) (cyclo([ξLac(3-iPr)][NMeV][NMeV]F[βAla]P); configuration not given here) | -10.3% [at 17.3 µM] (inactive) | – | –
12 | CC1(C)CC[C@]2(C(=O)O[C@@H]3O[C@H](CO)[C@@H](O)[C@H](O)[C@H]3O)CC[C@]3(C)C(=CCC4[C@@]5(C)CC[C@H](O[C@@H]6O[C@H](C(=O)O)[C@@H](O)[C@H](O)[C@H]6O)[C@@](C)(CO)C5CC[C@]43C)C2C1 (some centres undefined) | -4.65% [at 9.29 µM] (inactive) | – | –
13 | COc1ccc([C@@]2(O)c3c(ccc4c3OC(C)(CCC=C(C)C)C=C4)NC(=O)[C@@H]2OC)cc1 (some centres undefined) | 0.889% [at 17.3 µM] (inactive) | – | –
14 | NC(=O)c1cccc(-c2cc(OC(=O)NC3CCCCC3)ccc2O)c1 | -7.82% (inactive) | – | –
15 | CC(=O)O[C@@](C)(C(=O)/C=C/C(C)(C)O)[C@H]1[C@H](O)C[C@@]2(C)[C@@H]3CC=C4[C@@H](C=C(O)C(=O)C4(C)C)[C@]3(C)C(=O)C[C@]12C | – | 0.796 µM (active) | –
16 | COc1ccc(C(=O)C2CCN(CC(=O)N(Cc3nc4c(c(=O)[nH]3)COCC4)CC3CC3)CC2)cc1 | -11.6% (inactive) | – | –
17 | CON(C)C(=O)[C@H](O)[C@H](Cc1ccccc1)NC(=O)c1cc2cc(Cl)ccc2[nH]1 | -6.38% (inactive) | – | –
18 | CC1=CC2/C=C(\C)CC[C@@H](O)[C@@H](O)[C@@H]3O[C@@H]3C(=O)[C@]23C(=O)N[C@@H](CC(C)C)[C@@H]3[C@@H]1C (some centres undefined) | -5.48% [at 17.3 µM] (inactive) | – | –
19 | CC1(C)CC2=C3C=CC4C5(C)CCC(O)C(C)(C)C5CCC4(C)C3(C)CCC2(C)C(O)C1 (centres undefined) | -3.24% [at 17.3 µM] (inactive) | – | –
20 | COC1CC(O[C@H]2CC[C@@]3(C)C(=CC[C@]4(O)C3[C@H](OC(C)=O)[C@@H](OC(=O)c3ccccc3)[C@]3(C)[C@@H](C(C)=O)CC[C@@]34O)C2)OC(C)C1OC1CC(OC)C(OC2CC(OC)C(OC3OC(C)C(OC4OC(CO)C(O)C(O)C4O)C(OC)C3O)C(C)O2)C(C)O1 (some centres undefined) | 1.94% [at 9.29 µM] (inactive) | – | –

Row | SMILES | activity change, negative = cytotoxicity | Potency | outcome
21 | O=C(NCc1ccccn1)Nc1nnc(-c2ccco2)o1 | -3.61% (inactive) | – | –
22 | N#C[C@@H]1C[C@H](F)CN1C(=O)CNC1[C@H]2CN(C(=O)c3ccc(F)cc3)C[C@@H]12 (some centres undefined) | 8.85% (inactive) | – | –
23 | CC(C)CNCc1ccc(-c2ccccc2S(=O)(=O)N2CCCC2)cc1 | -23% (inactive) | – | –
24 | O=C(/C=C\c1ccc(O)cc1)N[C@@H](Cc1ccc(O)cc1)C(=O)O | 1.87% (inactive) | – | –
25 | C=C(CO[C@@H]1O[C@H](CO[C@@H]2OC[C@](O)(CO)[C@H]2O)[C@@H](O)[C@H](O)[C@H]1O)C1Cc2cc(C(C)=O)ccc2O1 (some centres undefined) | 8.42% [at 17.3 µM] (inactive) | – | –
26 | Cc1nc2ccc(Oc3ccc(F)cc3)cc2c(=O)n1C[C@H]1CCCN(C(C)C)C1 | -13.1% (inactive) | – | –
27 | C[C@@H]1O[C@@H](O[C@@H]2[C@@H](O[C@@H]3O[C@@H](C)[C@H](O[C@@H]4OC[C@H](O)[C@H](O[C@@H]5OC[C@@H](O)[C@H](O)[C@H]5O)[C@H]4O)[C@@H](O[C@@H]4OC[C@](O)(CO)[C@H]4O)[C@H]3O)[C@H](OC(=O)[C@]34CCC(C)(C)C[C@H]3C3=CCC5[C@@]6(C)C[C@H](O)[C@H](O[C@@H]7O[C@H](CO[C@@H]8OC[C@H](O)[C@H](O)[C@H]8O)[C@@H](O)[C@H](O)[C@H]7O)C(C)(C)C6CC[C@@]5(C)[C@]3(C)C[C@H]4O)OC[C@H]2O)[C@H](O)[C@H](O)[C@H]1O (some centres undefined) | – | – | inactive [at 9.29 µM]
28 | CCNC(=O)C1OC(n2cnc3c(N)nc(NCCc4ccc(CCC(=O)O)cc4)nc32)C(O)C1O (centres undefined) | -5.42% (inactive) | – | –
29 | CN(C)c1nc(NC2CCC(NC(=O)c3ccc(F)c(F)c3)CC2)nc2ccccc12 (centres undefined) | – | 20.6 µM (active) | –
30 | C[C@@H]1C(=O)O[C@H]2C[C@]34[C@H]5C[C@@H](C(C)(C)C)[C@]36[C@@H](OC(=O)[C@H]6O)O[C@]4(C(=O)O5)[C@]21O | 3.36% [at 17.3 µM] (inactive) | – | –
31 | CC1=CC(=O)CC(C)(C)C1CCC(C)O[C@@H]1O[C@H](CO[C@@H]2OC[C@@H](O)[C@H](O)[C@H]2O)[C@@H](O)[C@H](O)[C@H]1O (some centres undefined) | – | – | inactive [at 17.3 µM]
32 | CO/N=C(/C(=O)N[C@@H]1C(=O)N2C(C(=O)O)=C(Cn3ccc(=N)n3CCO)CS[C@H]12)c1csc(N)n1 | – | – | inactive
33 | C=C[C@@](C)(O)CC/C=C(\C)C(=O)O[C@@H]1[C@@H]2O[C@]2(C)[C@H]2[C@H](O[C@@H]3O[C@H](CO)[C@@H](O)[C@H](O)[C@H]3O)OC=C[C@@]12O | 1.31% [at 17.3 µM] (inactive) | – | –
34 | CC(C)C(CO)Nc1nc(Nc2cc(N)cc(Cl)c2)c2ncn(C(C)C)c2n1 (centres undefined) | – | 7.31 µM (active) | –
35 | NC(=O)[C@H]1CCS[C@@H]2C[C@]3(CCCN3C(=O)Cc3ccc(NC(=O)COc4ccc(Cl)cc4Cl)cc3)C(=O)N12 | – | 20.6 µM (active) | –
36 | CC[C@]12C=CCN3CC[C@@]4(c5cc([C@@]6(C(=O)OC)C[C@H]7C[C@@H](C(C)(F)F)CN(Cc8c6[nH]c6ccccc86)C7)c(OC)cc5N(C)[C@H]4[C@@](O)(C(=O)OC)[C@@H]1OC(C)=O)[C@@H]32 | – | 5.44 µM (active) | –
37 | CS(=O)(=O)N1CCC(NC(=O)c2[nH]ncc2NC(=O)c2c(Cl)cccc2Cl)CC1 | – | 9.2 µM (active) | –
38 | CCOc1ccc2nc(SCCN3CCOCC3)[nH]c2c1 | -4.75% (inactive) | – | –
39 | C[C@@H]1COCCN1c1cc(C2(S(C)(=O)=O)CC2)nc(-c2cccc3[nH]ccc23)n1 | – | 1.46 µM (active) | –
